Data on nine compounds can be found in publication PMC5540273 (PLoS ONE, 2017).

What all share (conditions): concentration: 1 μM, replicates: in singlicate; n = 1
Assay [1] concerns BRSK1.
Assay [2] has as its system BRSK2.
In assay [3] the test system is BTK.
The subject of assay [4] is BUB1.
The test system of assay [5] is CAMK1B.
In assay [6] the test system is CAMK1D.
The test system of assay [7] is CAMK1G.
The subject of assay [8] is CAMK1.
Assay [9] deals with CAMK2A.
The subject of assay [10] is CAMK2B.
Assay [11] relates to CAMK2D.
Assay [12] relates to CAMK2G.
Assay [13] relates to CAMK4.
For assay [14], the system named is CAMKK1.
Assay [15] has as its system CAMKK2.
The test system of assay [16] is CASK.
Assay [17] has as its system T1, CDC2L1.
T1 construct: gene CDK11B

The test system of assay [18] is CDC2L2.
The test system of assay [19] is T2, CDC2L5.
T2 construct: gene CDK13

Assay [20] has as its system T3, CDK11.
T3 construct: gene CDK19
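Note: KINOMEscan kinase panel screen.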

Take `CC(C)(C)OC(=O)NC1CCCN(c2cc(-c3ccc4c(N)n[nH]c4c3)nc(N)n2)C1` (stereo not drawn) [GSK2286096]: the “%Inh” value is reported as 0% in [1]; 0% in assay [2]; 0% in assay [3]; 0% in [4]; 25% in assay [5]; 21% in assay [6]. Further, the “%Inh” value in [7] worked out at 11%; in assay [8], 16%; in assay [9] it was 0%; in [10], 0%; in [11] it was 16%; in [12], 18%. For the same compound, the “%Inh” value is 0% in assay [13]; 0% in assay [14]; 32% in assay [15]; 2% in assay [16]; 8% in assay [17]; 0% in [18]. Also, the “%Inh” value in [19] turned out to be 0%; in [20], 38%.

`Cl.Cl.c1ccc(-c2cc3ccncc3cc2OC2CCNCC2)cc1` [GSK1122999]: the “%Inh” value is given as 17% in assay [1]; 6% in assay [2]; 0% in [3]; 0% in assay [4]; 0% in assay [5]; 20% in assay [6]. Also, the “%Inh” value was determined as 29% in [7]; 3% in assay [8]; 0% in assay [9]; 0% in assay [10]; 26% in assay [11]; 20% in [12]. Moreover, the “%Inh” value in assay [13] was 43%; in assay [14], 0%; in assay [15] it was 30%; in [16], 16%; in assay [17] it was 15%; in assay [18] it was 5%. Besides, the “%Inh” value in assay [19] stood at 0%; in assay [20], 12%.

In the case of `Cl.Fc1ccccc1COc1ccc(Nc2ncnc3ccc(-c4nnc(C(F)(F)F)o4)cc23)cc1Cl` [GW424170], the “%Inh” value in assay [1] is listed as 0%; in assay [2], 0%; in assay [3] it was 0%; in assay [4] it was 0%; in assay [5], 0%; in assay [6] it was 8%. In addition, the “%Inh” value in assay [7] stood at 0%; in [8], 13%; in assay [9], 0%; in assay [10] it was 0%; in [11], 0%; in [12] it was 14%. Also, the “%Inh” value in [13] came to 0%; in [14], 1%; in assay [15], 10%; in assay [16], 0%; in assay [17] it was 0%; in assay [18], 15%. Also, the “%Inh” value in [19] turned out to be 0%; in [20], 2%.

On to `Fc1ccc(-c2ncn(CCCNCc3ccccc3)c2-c2ccncc2)cc1`, for which the “%Inh” value in assay [1] amounted to 0%; in assay [2], 0%; in assay [3], 0%; in assay [4], 12%; in assay [5], 0%; in assay [6] it was 4%. The “%Inh” value in assay [7] turned out to be 0%; in assay [8], 2%; in assay [9] it was 21%; in [10], 6%; in [11], 0%; in assay [12], 0%. Besides, the “%Inh” value in assay [13] came to 4%; in assay [14] it was 0%; in [15] it was 0%; in assay [16], 27%; in [17], 0%; in [18], 0%. For the same compound, the “%Inh” value in assay [19] turned out to be 18%; in [20] it was 0%.

With `FC(F)(F)c1ccc(-c2nn3ncccc3c2-c2ccnc(Nc3cccc(C(F)(F)F)c3)n2)cc1` [GW828205], the “%Inh” value was 0% in [1]; 0% in assay [2]; 49% in assay [3]; 0% in assay [4]; 0% in [5]; 18% in assay [6]. Moreover, the “%Inh” value in [7] turned out to be 0%; in [8] it was 11%; in assay [9] it was 0%; in [10], 0%; in assay [11], 0%; in assay [12], 0%. The “%Inh” value in assay [13] is listed as 17%; in [14], 6%; in assay [15], 0%; in assay [16] it was 0%; in assay [17] it was 0%; in assay [18], 3%. Also, the “%Inh” value in assay [19] and in assay [20] was 0% each time.

As for `CCn1c(-c2ccncc2)nc2cnccc21` [SB-735216], the “%Inh” value in assay [1] is given as 0%; in assay [2], 0%; in assay [3], 28%; in assay [4] it was 15%; in assay [5] it was 45%; in assay [6] it was 6%. For the same compound, the “%Inh” value in assay [7], in assay [8], in assay [9], in assay [10], in [11] and in [12] was 0% in each case. For the same compound, the “%Inh” value in assay [13] turned out to be 0%; in assay [14], 0%; in assay [15], 4%; in assay [16], 5%; in [17] it was 9%; in assay [18], 0%. Further, the “%Inh” value in assay [19] worked out at 28%; in assay [20], 18%.

Consider `CNc1nccc(-c2c(-c3ccc(F)cc3)ncn2C2CCN(C)CC2)n1` [SB-222903], for which the “%Inh” value worked out at 0% in [1]; 0% in assay [2]; 0% in [3]; 75% in assay [4]; 0% in assay [5]; 0% in [6]. Moreover, the “%Inh” value in assay [7], in assay [8], in [9], in assay [10], in assay [11] and in assay [12] was 0% each time. The “%Inh” value in assay [13] came out at 7%; in assay [14], 0%; in assay [15] it was 0%; in [16] it was 11%; in assay [17], 4%; in assay [18], 13%. Also, the “%Inh” value in [19] and in [20] was 0% in each case.

As to `FC(F)(F)c1cc(Nc2nccc(-c3c(-c4ccc(Cl)cc4)nn4ncccc34)n2)ccc1Cl` [GW829351], the “%Inh” value in assay [1] is reported as 0%; in [2], 0%; in assay [3], 0%; in [4], 19%; in assay [5], 0%; in assay [6], 0%. Further, the “%Inh” value was 0% in assay [7]; 0% in [8]; 30% in assay [9]; 27% in assay [10]; 0% in [11]; 0% in assay [12]. Besides, the “%Inh” value in assay [13] was found to be 0%; in [14] it was 2%; in [15], 0%; in assay [16] it was 11%; in assay [17], 0%; in assay [18], 0%. The “%Inh” value in assay [19] and in assay [20] was 0% in each case.

Regarding `Clc1cc(Nc2ncnc3cc[nH]c23)ccc1OCc1ccccn1`, the “%Inh” value was 0% in assay [1]; 1% in assay [2]; 0% in assay [3]; 0% in assay [4]; 4% in [5]; 33% in [6]. Besides, the “%Inh” value in [7] turned out to be 27%; in [8], 35%; in [9] it was 0%; in [10] it was 0%; in assay [11], 19%; in assay [12], 0%. In addition, the “%Inh” value in assay [13] stood at 0%; in [14], 0%; in assay [15], 0%; in assay [16], 0%; in assay [17], 12%; in [18], 15%. Further, the “%Inh” value is 0% in [19] and 29% in assay [20].
